Source: PubChem BioAssay AID1159580 (chemical genetic matrix, 2015)
Out of some 5,500 compounds screened, about 2,000 (36%) were called active. Inconclusive results (about 18%) are left out. No stated cut-off is given here; in the data, active means normalized growth mostly below about 0.91 (no sharp cut-off); inconclusive means no clear call, values can overlap the other calls; inactive means mostly above about 0.92. The list shows a part of the results.

Experiment: chemical genetic growth profiling, strain panel (AID 1159580);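 further: tested at 20 µM; growth read once vehicle control cultures reached saturation at 30 °C; 1 = growth at the plate median or of vehicle wells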
Conditions: S. cerevisiae deletion strains, growth OD
[1] = locus YHR030C, strain SLT2, stronger effect = lower value
[2] = locus YHR079C, strain IRE1, stronger effect = lower value
[3] = locus YJL095W, strain BCK1, stronger effect = lower value
[4] = locus YJR066W, strain TOR1, stronger effect = lower value
[5] = locus YLR113W, strain HOG1, stronger effect = lower value
[6] = locus YNL183C, strain NPR1, stronger effect = lower value
[7] = locus YOR231W, strain MKK1, stronger effect = lower value
[8] = locus YPL256C, strain CLN2, stronger effect = lower value

Measured: normalized growth

C[N+]1(C)CCc2cc3c(cc2[C@H]1C1OC(=O)c2c1ccc1c2OCO1)OCO3 (some centres undefined)
inactive: locus YAL021C, strain ccr4, stronger effect = lower value 0.981 | locus YAL026C, strain drs2, stronger effect = lower value 0.987 | locus YAL030W, strain snc1, stronger effect = lower value 0.999 | locus YBL061C, strain skt5, stronger effect = lower value 1 | locus YBR009C, strain hhf1, stronger effect = lower value 0.992 | locus YBR023C, strain chs3, stronger effect = lower value 1.01 | locus YBR171W, strain sec66, stronger effect = lower value 1 | locus YBR231C, strain swc5, stronger effect = lower value 1.01 | locus YBR279W, strain paf1, stronger effect = lower value 0.997 | locus YCL011C, strain gbp2, stronger effect = lower value 0.999 | locus YCL016C, strain dcc1, stronger effect = lower value 0.991 | locus YCL061C, strain MRC1, stronger effect = lower value 0.994 | locus YCL069W, strain vba3, stronger effect = lower value 0.999 | locus YCR088W, strain abp1, stronger effect = lower value 0.997 | locus YDL005C, strain med2, stronger effect = lower value 1 | locus YDL040C, strain nat1, stronger effect = lower value 0.996 | locus YDR001C, strain nth1, stronger effect = lower value 0.983 | locus YDR069C, strain doa4, stronger effect = lower value 1.02 | locus YDR137W, strain rgp1, stronger effect = lower value 0.996 | locus YDR159W, strain sac3, stronger effect = lower value 1.07 | locus YDR195W, strain ref2 0.989 | locus YDR297W, strain sur2, stronger effect = lower value 1.01 | locus YDR334W, strain swr1, stronger effect = lower value 0.986 | locus YDR335W, strain msn5, stronger effect = lower value 0.996 | locus YDR392W, strain spt3, stronger effect = lower value 0.982 | locus YEL003W, strain gim4, stronger effect = lower value 1 | locus YEL037C, strain rad23, stronger effect = lower value 0.99 | locus YEL061C, strain CIN8 (second series), stronger effect = lower value 0.99 | locus YER015W, strain faa2, stronger effect = lower value 0.992 | locus YER016W, strain bim1, stronger effect = lower value 1 | locus YER111C, strain swi4, stronger effect = lower value 1.01 | locus YER155C, strain BEM2 (second series), stronger effect = lower value 1 | locus YFR010W, strain ubp6, stronger effect = lower value 0.989 | locus YGL167C, strain pmr1, stronger effect = lower value 0.998 | locus YGL173C, strain kem1, stronger effect = lower value 1.01 | locus YGL227W, strain vid30, stronger effect = lower value 1 | locus YGL240W, strain doc1, stronger effect = lower value 1.01 | locus YGL253W, strain hxk2, stronger effect = lower value 0.995 | locus YHR013C, strain ard1, stronger effect = lower value 0.957 | locus YHR027C, strain rpn1, stronger effect = lower value 0.992 | [1] 1.06 | [2] 1.06 | locus YHR142W, strain chs7, stronger effect = lower value 0.981 | locus YJL092W, strain hpr5, stronger effect = lower value 0.995 | locus YJL095W, strain BCK1 (second series), stronger effect = lower value 0.994 | [3] 1.06 | locus YJL115W, strain asf1, stronger effect = lower value 0.978 | locus YJL129C, strain trk1, stronger effect = lower value 1 | locus YJL154C, strain vps35, stronger effect = lower value 0.991 | locus YJL164C, strain tpk1, stronger effect = lower value 0.98 | locus YJL166W, strain qcr8, stronger effect = lower value 1 | locus YJL187C, strain SWE1, stronger effect = lower value 1.02 | [4] 0.973 | locus YKL160W, strain elf1, stronger effect = lower value 0.989 | locus YKR026C, strain gcn3, stronger effect = lower value 0.991 | locus YKR091W, strain srl3, stronger effect = lower value 0.988 | locus YLL001W, strain dnm1, stronger effect = lower value 0.97 | locus YLL026W, stronger effect = lower value 1 | locus YLL041C, strain sdh2, stronger effect = lower value 0.993 | locus YLR027C, strain aat2, stronger effect = lower value 1.01 | [5] 1.03 | locus YLR221C, strain rsa3, stronger effect = lower value 1.03 | locus YLR258W, strain gsy2, stronger effect = lower value 1.01 | locus YLR262C, strain YPT6 (second series), stronger effect = lower value 0.995 | locus YLR320W, strain mms22, stronger effect = lower value 1.03 | locus YLR342W, strain FKS1, stronger effect = lower value 0.996 | locus YLR357W, strain rsc2, stronger effect = lower value 0.956 | locus YLR370C, strain arc18, stronger effect = lower value 1.01 | locus YLR384C, strain iki3, stronger effect = lower value 0.999 | locus YML120C, strain ndi1, stronger effect = lower value 0.991 | locus YMR058W, strain fet3, stronger effect = lower value 0.986 | locus YMR125W, strain sto1, stronger effect = lower value 0.97 | locus YMR129W, stronger effect = lower value 1 | locus YMR205C, strain PFK2, stronger effect = lower value 0.971 | locus YMR231W, strain pep5, stronger effect = lower value 0.983 | locus YNL071W, strain lat1, stronger effect = lower value 0.997 | [6] 0.974 | locus YNL209W, strain ssb2, stronger effect = lower value 1 | locus YNL248C, strain rpa49, stronger effect = lower value 0.959 | locus YNL322C, strain KRE1 (second series), stronger effect = lower value 1 | locus YNR049C, strain mso1, stronger effect = lower value 1.01 | locus YOR001W, strain rrp6, stronger effect = lower value 1.01 | locus YOR070C, strain gyp1, stronger effect = lower value 1.02 | locus YOR080W, strain dia2, stronger effect = lower value 1.01 | locus YOR083W, strain WHI5, stronger effect = lower value 0.997 | locus YOR106W, strain vam3, stronger effect = lower value 0.963 | [7] 1.03 | locus YOR265W, strain rbl2, stronger effect = lower value 1.01 | locus YOR270C, strain vph1, stronger effect = lower value 0.967 | locus YOR290C, strain snf2, stronger effect = lower value 0.95 | locus YPL051W, strain arl3, stronger effect = lower value 1.04 | locus YPL078C, strain atp4, stronger effect = lower value 0.965 | locus YPL106C, strain sse1, stronger effect = lower value 0.999 | locus YPL240C, strain hsp82, stronger effect = lower value 1.01 | [8] 1.03

CC(C)N=c1cc2n(-c3ccc(Cl)cc3)c3ccccc3nc-2cc1Nc1ccc(Cl)cc1
active: [2] 0.812 | [3] 0.869 | [5] 0.807 | [7] 0.831 | [8] 0.818
inactive: [1] 0.929 | [4] 0.948 | [6] 0.9

CCCCCc1ccc(S(=O)(=O)Nc2ncc(C)cc2Br)cc1
active: [1] 0.568 | locus YKL048C, strain ELM1, stronger effect = lower value 0.793 | [5] 0.674 | [8] 0.792
inactive: locus YAR019C, strain CDC15, stronger effect = lower value 0.955 | locus YBL105C, strain PKC1, stronger effect = lower value 0.953 | locus YBR135W, strain CKS1, stronger effect = lower value 0.942 | locus YBR136W, strain MEC1, stronger effect = lower value 0.952 | locus YBR160W, strain CDC28, stronger effect = lower value 0.947 | locus YDL017W, strain CDC7, stronger effect = lower value 0.953 | locus YDL028C, strain MPS1, stronger effect = lower value 0.953 | locus YDL101C, strain DUN1, stronger effect = lower value 0.962 | locus YDL108W, strain KIN28, stronger effect = lower value 0.951 | locus YDL132W, strain cdc53, stronger effect = lower value 0.962 | locus YDL214C, strain PRR2, stronger effect = lower value 0.832 | locus YDR052C, strain DBF4, stronger effect = lower value 0.962 | locus YDR054C, strain cdc34, stronger effect = lower value 0.945 | locus YDR226W, strain ADK1, stronger effect = lower value 0.959 | locus YDR477W, strain SNF1, stronger effect = lower value 0.873 | locus YER123W, strain YCK3, stronger effect = lower value 0.835 | locus YER133W, strain GLC7, stronger effect = lower value 0.884 | locus YFL009W, strain cdc4, stronger effect = lower value 0.957 | locus YFL029C, strain CAK1, stronger effect = lower value 0.949 | locus YFR003C, strain YPI1, stronger effect = lower value 0.959 | locus YFR019W, strain FAB1, stronger effect = lower value 0.939 | locus YFR028C, strain CDC14, stronger effect = lower value 0.95 | locus YGR040W, strain KSS1, stronger effect = lower value 0.865 | locus YGR052W, strain FMP48, stronger effect = lower value 0.847 | locus YGR092W, strain DBF2, stronger effect = lower value 0.769 | [2] 0.835 | locus YHR082C, strain KSP1, stronger effect = lower value 0.857 | locus YHR205W, strain SCH9, stronger effect = lower value 0.702 | locus YIL147C, strain SLN1, stronger effect = lower value 0.96 | [3] 0.789 | locus YJL128C, strain PBS2, stronger effect = lower value 0.852 | locus YJL157C, strain FAR1, stronger effect = lower value 0.863 | locus YJR016C, strain ILV3, stronger effect = lower value 0.96 | locus YJR066W, strain TOR1 (second series), stronger effect = lower value 0.856 | [4] 0.906 | locus YKL067W, strain YNK1, stronger effect = lower value 0.853 | locus YKL101W, strain HSL1, stronger effect = lower value 0.78 | locus YKL193C, strain SDS22, stronger effect = lower value 0.964 | locus YKL203C, strain TOR2, stronger effect = lower value 0.936 | locus YLR133W, strain CKI1, stronger effect = lower value 0.845 | locus YLR403W, strain SFP1, stronger effect = lower value 0.779 | locus YML070W, strain DAK1, stronger effect = lower value 0.78 | locus YMR001C, strain CDC5, stronger effect = lower value 0.955 | locus YMR205C, strain PFK2 (second series), stronger effect = lower value 0.836 | locus YMR277W, strain FCP1, stronger effect = lower value 0.956 | locus YNL006W, strain LST8, stronger effect = lower value 0.968 | locus YNL020C, strain ARK1, stronger effect = lower value 0.796 | locus YNL161W, strain CBK1, stronger effect = lower value 0.961 | [6] 0.806 | locus YNL207W, strain RIO2, stronger effect = lower value 0.968 | locus YNL222W, strain SSU72, stronger effect = lower value 0.951 | locus YNL307C, strain MCK1 (second series), stronger effect = lower value 0.811 | locus YOL078W, strain AVO1, stronger effect = lower value 0.95 | locus YOL136C, strain PFK27, stronger effect = lower value 0.818 | locus YOR061W, strain CKA2, stronger effect = lower value 0.815 | locus YOR119C, strain RIO1, stronger effect = lower value 0.893 | [7] 0.783 | locus YOR329C, strain SCD5, stronger effect = lower value 0.957 | locus YPL031C, strain PHO85, stronger effect = lower value 0.882 | locus YPL153C, strain RAD53, stronger effect = lower value 0.829 | locus YPL204W, strain HRR25, stronger effect = lower value 0.843 | locus YPL209C, strain IPL1, stronger effect = lower value 0.955 | locus YPR025C, strain CCL1, stronger effect = lower value 0.955 | locus YPR106W, strain ISR1, stronger effect = lower value 0.921 | locus YPR111W, strain DBF20, stronger effect = lower value 0.903 | strain NNK1, stronger effect = lower value 0.923 | strain TSCII, stronger effect = lower value 0.955
